# Assay outcomes (PubChem BioAssay)
# JMJD2A Tudor = inhibitors of human JMJD2A Tudor domain; AID 504339; hit rate 4.4% among 390,000; Potency, µM (highest dose often 114 µM), without a hit: top-dose activity change, negative = inhibition, hits mostly inhibitors; AlphaScreen JMJD2A-Tudor / H3K4me3 peptide binding; O75164; note: % is set by controls: 0 for no effect and ±100 for the full control effect; nearly all actives have a fitted effect of over 50% in size
# L3MBTL1 block = L3MBTL1 (human) inhibition; AlphaScreen L3MBTL1–H3K9me1 peptide binding; Potency, µM (titrated, usually from 57.1 µM), without a hit: top-dose activity, negative = inhibition, hits mostly inhibitors; hit rate 0.66% among 230,000; note: % is set by controls: 0 for no effect and ±100 for the full control effect; nearly all actives have a fitted effect of over 60% in size
#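 L3MBTL1 50 nM + b-AHA-H3(1-15)K9me1 75 nM, 30 min RT; compound added, 30 min RT; streptavidin donor/Ni-chelate acceptor beads 10 ug/mL each final, 30 min RT dark; AlphaScreen read.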
# G9a block = blocks human histone lysine methyltransferase G9a; Q96KQ7; hit rate 8.8% among 350,000; Potency, µM (series often up to 102 µM), without a hit: at the top dose activity, negative = inhibition, actives largely listed as inhibitors; G9a H3K9 monomethylation, AlphaScreen, 2 h; AID 504332; note: % is set by controls: 0 for no effect and ±100 for the full control effect; nearly all actives have a fitted effect of over 75% in size
#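 G9a (20 nM) was preincubated 15 min with compound, then reacted 2 h at room temperature with 500 nM biotin-H3K9 peptide and 20 µM SAM. Monomethyl-H3K9 detected by AlphaScreen using anti-H3K9me1 antibody.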
# HP1b chromo inh = blocks HP1-beta chromodomain binding to methylated histone tails. AlphaScreen HP1-beta / biotin-H3K9me3 peptide binding. Potency, µM (top dose mostly 114 µM), without a hit: at the top dose activity change, negative = inhibition, actives largely listed as inhibitors. hit rate 0.56% among 390,000. AID 540317; note: nearly all actives have a fitted effect of over 70% in size
#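 HP1-beta protein (50 nM final) preincubated 30 min at room temperature with biotinylated H3(1-18)K9me3 peptide (50 nM) in PBS pH 7.4, 0.01% Tween-20, then compound added for 30 min. AlphaScreen streptavidin donor/nickel chelate acceptor beads (10 ug/mL final), 30 min dark, luminescence read.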
# BAZ2B block = BAZ2B (human) inhibition | Q9UIF8 | AlphaScreen BAZ2B-H3K14Ac peptide displacement | Potency, µM (top dose mostly 114 µM), inactives show top-dose activity change, negative = inhibition, usual class: inhibitors | hit rate 4.4% among 360,000; note: % is set by controls: 0 for no effect and ±100 for the full control effect; nearly all actives have a fitted effect of over 60% in size
#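 Inhibition is scored as reduced AlphaScreen emission. The BAZ2B/b-H3(5-23)K14Ac complex (50 nM each) in PBS pH 7.4, 0.01% Tween-20 meets compound (up to 110 uM) for 30 min at RT before bead addition.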
# * marks the source's active call; other numbers are inactive results; ? = inconclusive; / = not tested or not shown; [ ] = another dose, or the depositor's remark. Rows were chosen to be rich in hits. Some 11% of all compounds tested hit in one or more screens of this group. Calls come from the whole dose curve; as a rule, active = well fitted inhibition curve with a large enough effect; inconclusive = small, poorly fitted or top-dose-only effect; inactive = no such curve, though single readings can be large or run the other way. Potency is the fitted concentration of half-maximal effect.
SMILES,JMJD2A Tudor,L3MBTL1 block,G9a block,HP1b chromo inh,BAZ2B block
C=C1c2cccc(O)c2C(=O)C2C(=O)[C@]3(O)C(=O)C(C(N)=O)C(=O)[C@@H](N(C)C)[C@@H]3[C@@H](O)[C@H]12 (some centres not stated),3.2µM*,0.89µM*,/,?,/
O=C(NNS(=O)(=O)c1ccc(Br)cc1)c1csnn1,?,8%,50µM*,-4%,-6%
O=C(CC(=O)Nc1ccccc1[N+](=O)[O-])Nc1ccccc1[N+](=O)[O-],-24%,/,1%,12%,-15%
Cc1oc2ccc(O)c(CN3CCCC3)c2c1C(=O)Nc1ccc(C(C)C)cc1,-24%,/,1%[59 µM],19%,?
Cc1cccc(N2CCN(C(=O)c3c(C)oc4ncnc(N5CCOCC5)c34)CC2)c1C,-4%,/,-33%[59 µM],31%,1%[57.1 µM]
Cc1ccc(CNC(=O)c2ccc(CSCc3ccccc3C)o2)cc1,2%,/,12%[59 µM],31%,19%
CC(C)C(=O)OCc1cc(=O)n2nc(C3CCCCC3)sc2n1,-4%,/,10%[59 µM],88%,4%
Cn1c(=O)c(=O)n(C)c2cc(N3CCCCC3)c(NS(=O)(=O)c3ccc([N+](=O)[O-])cc3)cc21,-31%,/,32µM*,39%,-37%
CCOC(=O)c1c(C)[nH]c(N=Nc2ccc(C)cc2C)c1C,50µM*,?,45µM*,22µM*,14µM*
O=c1c2cn[nH]c2[nH]c(=S)n1-c1cccc2ccccc12,-34%,-4%,50µM*,14%,-8%
COC(=O)c1cc(C)sc1NC(=O)CSc1ncccn1,-6%,/,10µM*,-3%,-21%
COC(=O)c1ccc2c(=O)n(CCCN3CCOCC3)c(=S)[nH]c2c1,-34%,4%,?,21%,-3%
Clc1ccc2ccc3cccnc3c2n1,-11%,/,13%,-9%,41%
O=C(CSc1nnc(SCc2cccc3ccccc23)s1)Nc1ccc(C(=O)O)cc1,13µM*,-10%,?,?,?
COC(=O)c1cn(C(=O)c2cc(OC)cc(OC)c2)c2ccccc12,10%,1%,51%,72%,3%
CC(C)(C)c1cc(NC(=O)CSc2nncs2)n(-c2ccccc2)n1,-4%[57.1 µM],11%,15%[59 µM],63%,6%
O=C(CSc1nnc(-c2ccncc2)n1Cc1ccco1)Nc1ccccc1Cl,?,-5%,?,22%,-34%
CC(=O)NC1=C(N(C)C2CCS(=O)(=O)C2)C(=O)c2ccccc2C1=O (configuration not stated),-3%,-18%,7.9µM*,10%,-24%
COc1cc(C(=O)Nc2cc(-c3ccccc3)[nH]n2)cc(OC)c1OC,-35%,-5%,14%[59 µM],26%,?
COc1ccc(OC)c(CCNC(=O)Cn2nc(C)c3c(C)n(-c4ccc(C)cc4)nc3c2=O)c1,-26%,/,/,27%,50µM*
Cn1sc(NC(=O)c2ccc(Cl)cc2)nc1=O,-6%,11%,40µM*,22%,11%
CCCSc1cc(NCCOC(=O)CCC)c([N+](=O)[O-])c2nonc12,-32%,-15%,?,-23%,-37%
CCCCOc1ccc(CN2CCC(O)CC2)cc1,2.8µM*,-5%,/,-29%,?
CCOC(=O)c1sc(SCC(=O)Nc2ccc(N(C)C)cc2)nc1N,?,-16%,11µM*,?,45µM*
CC1=C(C(=O)OCC(Cl)(Cl)Cl)N2C(=O)C(NC(=O)Cc3ccccc3)C2SC1 (configuration not stated),-6%,?,40µM*,21%,2%
SMILES,JMJD2A Tudor,L3MBTL1 block,G9a block,HP1b chromo inh,BAZ2B block
Cc1ccc(S(=O)(=O)C(CNC(=O)C(=O)NCCc2ccc(F)cc2)c2cccs2)cc1 (configuration not stated),0%,/,5%[59 µM],25%,0%
c1cc2cn[nH]c2cc1NC1CCCCCC1,?,-16%,4.5µM*,-3%,?
CC1CCc2ccccc2N1C(=O)c1cccs1 (configuration not stated),56µM*,/,26%[59 µM],?,7%
CC[C@@H](C)[C@H]1O[C@]2(CC[C@H]1C)C[C@@H]1C[C@@H](CC=C(C)[C@@H](O[C@H]3C[C@H](OC)[C@@H](O[C@H]4C[C@H](OC)[C@@H](O)[C@H](C)O4)[C@H](C)O3)[C@@H](C)C=CC=C3CO[C@@H]4[C@H](O)C(C)=C[C@@H](C(=O)O1)[C@]34O)O2,/,/,29%[59 µM],/,/
CC(C)[C@H](/C=C/C[Si](C)(C)C)[C@H](C)C(O)/C=C/CCCOC(=O)C(C)(C)C (some centres not stated),-4%,/,/,37%,/
Cc1ccc(N2CC(C(=O)N3CCN(Cc4ccc5c(c4)OCO5)CC3)CC2=O)cc1 (configuration not stated),-1%,/,14%[59 µM],22%,3%
COc1ccc(Cn2nnnc2C(c2ccccn2)N2CCN(c3ccc(O)cc3)CC2)cc1 (configuration not stated),32µM*,/,/,?,/
O=C(CN1CCN(c2ccc(O)cc2)CC1)Nc1cc(S(=O)(=O)N2CCCCC2)ccc1Cl,?,-4%,7.9µM*,50µM*,/
COc1ccc(CN(CCN(C)C)Cc2ccccc2)c(OC)c1,2.5µM*,-10%,8.9µM*,-39%,79µM*
O=C(Nc1ccc2c(c1)N(C1CCCC1)C(=O)c1ccccc1S2)c1cccc(F)c1,-26%,/,-9%[59 µM],34%,-7%
Cc1ccc(/C=C(\C#N)C(=O)Nc2ccc(Br)cc2)o1,-7%,/,5%[59 µM],43%,-2%
CN1CCC(Oc2ccccc2Sc2ccccc2)CC1,0.71µM*,-16%,?,?,-37%
Cc1ccc(S(=O)(=O)c2c(C)nn(C(C)(C)C)c2OC(=O)CC(C)C)cc1,8%,/,12%,20%,9%
Cn1c(=O)c2c(nc(CN3CCN(Cc4ccccc4)CC3)n2Cc2ccccc2)n(C)c1=O,/,4%,-11%,/,11%
COc1ccc(NC(=O)N2CCN(Cc3nc4ccc(C)cc4o3)CC2)cc1OC,-6%,/,12%[59 µM],26%,-18%
COC(=O)C(=N/Nc1ccccc1C(=O)OC)/C(C)=N/O,3%,/,50µM*,13%,-15%
Cc1ccc(-c2c[n+](CC(=O)Nc3ccc(C)cc3C)c3n2CCC3)cc1,-9%,4%,4%,7%,-8%
O=C(O)CC(NS(=O)(=O)c1ccc(Br)cc1)c1ccco1 (configuration not stated),-11%,-2%,79µM*,16%,0%
CC(=O)OCCCCCCCCCCC[N+]1(C)CCCCC1,-2%,4%,45µM*,19%,-21%
COc1ccc(-c2noc(CSc3nnc(-c4ccc(Cl)cc4)n3C)n2)cc1OC,-24%,/,-14%[59 µM],34%,-16%
O=C(O)c1ccc(S(=O)(=O)c2ccc3c(c2)C(=O)N(NC(=O)c2ccncc2)C3=O)cc1,-14%,/,50µM*,-9%,-23%
COc1ccc(OC)c(C2CC(=O)N(c3cccc(C)c3)C3=C2C(=O)OC3)c1 (configuration not stated),-25%,/,7%[59 µM],7%,?
Cc1ccc(Cl)cc1N1CCN(S(C)(=O)=O)CC1,6%,/,12%[59 µM],6%,11%
